Measured values as given in PubChem BioAssay (EPA / NIEHS).
Results filed as inconclusive are left out. The source made the active and inactive calls. Rule for the calls: active = hit-call score of the fitted dose curve at least 0.9, where 1 is the maximum; inconclusive = response in the unintended direction; inactive = score below 0.9.

Test: ATG_M_19_TRANS: Attagene TRANS-FACTORIAL HepG2 Assay for M19 Transcription Factor (Internal Marker) (AID 2282974)
Details: HepG2 Attagene TRANS-FACTORIAL M19 internal marker reporter
Procedure: ATG_TRANS is a cell-based, multiplexed-readout assay that uses HepG2, a human liver cell line, with measurements taken at 24 hours after chemical dosing in a 24-well plate.ATG_M_19_TRANS is one of 30 assay component(s) measured or calculated from the ATG_TRANS assay. It is designed to make measurements of mRNA induction, a form of inducible reporter, as detected with fluorescence intensity signals by Reverse transcription polymerase chain reaction (RT-PCR) and Capillary electrophoresis technology.Data from the assay component ATG_M_19_TRANS was analyzed into 1 assay endpoint. This assay endpoint, ATG_M_19_TRANS, was analyzed in the positive analysis fitting direction relative to DMSO as the negative control and baseline of activity. Using a type of inducible reporter, measures of mRNA for gain-of-signal activity can be used to understand the background control at the transcription factor-level as they relate to the gene . Furthermore, this assay endpoint can be referred to as a secondary readout, because this assay has produced multiple assay endpoints where this one serves a background control function. To generalize the intended target to other relatable targets, this assay endpoint is annotated to the background measurement intended target family, where the subfamily is internal marker.
Human liver HepG2 cells are transiently transfected with multiple reporter transcription units (MRTUs) in 6-well plates using FuGene 6 reagent (Roche; 3 ml FuGene/1 mg DNA). The MRTU constructs are regulated by a cis-regulating element (promoter). […] A major difference between the CIS and TRANS system is that in CIS activities of endogenous TFs are measured, whereas the TRANS assay evaluates changes in activities of exogenous, chimeric NR-Gal4 proteins. […] At the end of 24 hour incubation, total RNA was isolated using TriZol reagent (Invitrogen). The isolated RNA is then reverse-transcribed using oligo(dT) primer and Mo-MLV reverse transcriptase (Invitrogen) with DNAse I (Ambion) treatment for 30 min. The one-tenth of the produced cDNA was amplified by PCR using Taq DNA polymerase (Invitrogen) and two reporter sequence-specific primers. The PCR products were fluorescently labeled by primer extension with 6-arboxyfluorescein (6-FAM) 5'-labeled reporter sequence-specific primer (2 min at 95 C, 20 s at 68 C and 10 min at 72 C) and these products were digested with 5U of HpaI (New England Biolabs) for 2h at 37 C. The fragments were purified using Qiaquick PCR columns (Qiagen), analyzed on an ABI 3130xL genetic analyzer (Applied Biosystems) with peak positions identified by using a set of X-rhodamine (ROX)-labeled MapMarker1000 molecular weight standards (BioVentures). The raw capillary electrophoresis data was processed using Attagraph software (Attagene).

SMILES | outcome
C=CCN=C=S | inactive
COCCl | inactive
CCC[CH2][Sn]([CH2]CCC)([CH2]CCC)[CH2]CCC | inactive
O=C(O)c1cc(I)cc(I)c1I | inactive
CNC(=O)O/N=C/C(C)(C)S(C)(=O)=O | inactive
CCC[CH2][Sn]([Cl])([Cl])[CH2]CCC | inactive
O=c1[nH]c(=O)n(Cl)c(=O)n1Cl | inactive
CN(N=O)c1ccc([N+](=O)[O-])cc1 | inactive
C[C@]12CC[C@@H](O)C[C@@H]1CC[C@@H]1[C@@H]2CC[C@]2(C)C(=O)CC[C@@H]12 | inactive
O=c1nc(O)n(Cl)c(=O)n1Cl | inactive
Cc1ccccc1OP(=O)(Oc1ccccc1)Oc1ccccc1 | inactive
COC(=O)Nc1cccc(OC(=O)Nc2cccc(C)c2)c1 | inactive
CC(C)C(C)(N)C#N (stereo not given) | inactive
C[C@H]1C(=O)O[C@@H]2CCN3CC=C(COC(=O)[C@](C)(O)[C@]1(C)O)[C@H]23 | inactive
O=S(=O)(Oc1ccc(Cl)cc1)c1ccc(Cl)cc1 | inactive
CC(C)[C@@H](Nc1ccc(C(F)(F)F)cc1Cl)C(=O)OC(C#N)c1cccc(Oc2ccccc2)c1 (stereo not given in full) | inactive
Cc1cc(Cl)ccc1N | inactive
O=C(CCl)NCO | inactive
Cc1c([N+](=O)[O-])c(C)c([N+](=O)[O-])c(C(C)(C)C)c1[N+](=O)[O-] | inactive
Nc1ccc(N)cc1 | inactive

SMILES | outcome
CC(C)(C)c1cc([N+](=O)[O-])cc(C(C)(C)C)c1O | inactive
CCOP(=S)(OCC)OP(=S)(OCC)OCC | inactive
O=C(O)COc1cc(Cl)c(Cl)cc1Cl | inactive
Oc1c(Br)cc(Br)cc1Br | inactive
CC(O)(CS(=O)(=O)c1ccc(F)cc1)C(=O)Nc1ccc(C#N)c(C(F)(F)F)c1 (stereo not given) | inactive
O=C(NC(=O)c1c(F)cccc1F)Nc1ccc(Cl)cc1 | inactive
O=C(O)COc1ccc(Cl)cc1 | inactive
Brc1c(Br)c(Br)c(Oc2c(Br)c(Br)c(Br)c(Br)c2Br)c(Br)c1Br | inactive
CCCCOC(=O)COC(=O)c1ccccc1C(=O)OCCCC | inactive
N#Cc1cccnc1 | inactive
C=CCc1ccccc1O | inactive
CCCCS(=O)(=O)Cl | inactive
O=[N+]([O-])c1ccccc1O | inactive
CN(C1CCCCC1)C1CCCCC1 | inactive
Nc1nc(=S)[nH][nH]1 | inactive
O=C(O)CC(O)(CC(=O)O)C(=O)O | inactive
Nc1nc(N)nc(Cl)n1 | inactive
CC(C)=CC1C(C(=O)OCc2cccc(Oc3ccccc3)c2)C1(C)C (stereo not given) | inactive
CCOc1cc(C=O)ccc1O | inactive
CCN(N=O)C(N)=O | inactive
